Results on 27 compounds are retold here after PubChem BioAssay (Tox21).

Results filed as inconclusive are left out. Entries that show only a call come without a potency. The source made the active and inactive calls. The call rests on the fitted dose curve.
Potency means the concentration at half of the fitted maximal effect.

Acetylcholinesterase (Homo sapiens), sequence (P22303 whole entry, looked up): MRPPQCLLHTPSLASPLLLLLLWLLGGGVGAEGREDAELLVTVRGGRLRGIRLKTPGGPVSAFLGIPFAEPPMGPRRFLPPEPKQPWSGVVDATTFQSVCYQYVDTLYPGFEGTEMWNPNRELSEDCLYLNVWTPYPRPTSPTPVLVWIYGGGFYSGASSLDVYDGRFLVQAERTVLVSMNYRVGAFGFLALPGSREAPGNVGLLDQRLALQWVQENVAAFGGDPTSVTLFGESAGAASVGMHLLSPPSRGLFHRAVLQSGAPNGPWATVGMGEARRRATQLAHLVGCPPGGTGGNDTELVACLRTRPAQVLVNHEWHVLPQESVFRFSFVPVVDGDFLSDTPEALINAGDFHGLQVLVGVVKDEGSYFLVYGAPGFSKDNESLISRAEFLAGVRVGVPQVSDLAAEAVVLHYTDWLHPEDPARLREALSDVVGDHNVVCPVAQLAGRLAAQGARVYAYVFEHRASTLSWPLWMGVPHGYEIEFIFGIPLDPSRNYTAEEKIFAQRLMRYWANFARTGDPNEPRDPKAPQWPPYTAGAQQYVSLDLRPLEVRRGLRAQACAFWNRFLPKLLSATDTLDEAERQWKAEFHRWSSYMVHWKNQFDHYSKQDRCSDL

This assay has as its target Acetylcholinesterase (Homo sapiens) (UniProt P22303). The assay is described as follows: Acetylcholinesterase (AChE) small molecule antagonists: colormetric cell-based qHTS assay (AID 1347395). Further: nearly all actives have a fitted effect of over 30% in size. As to conditions: SH-SY5Y cells AChE activity, colorimetric (Ellman); series mostly up to 115 µM. In short, it runs like this: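 Neuroblastoma line SH-SY5Y supplied the enzyme; cells were preincubated with compound for 30 min at 37 C and 5% CO2. Acetylthiocholine with DTNB was then added for 90 min at 37 C, and thiocholine was measured by colour.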
On to `Nc1ccccc1C(=O)OC/C=C/c1ccccc1`, for which the Potency entry was “inactive”. To `CN(CCCC(=O)c1cccnc1)N=O` belongs “inactive”. To `C[C@H]1CC[C@@H]2[C@@H](C)[C@H]3[C@H](C[C@H]4[C@@H]5CC=C6CC(O[C@@H]7O[C@H](CO)[C@H](O)[C@H](O[C@@H]8O[C@H](CO)[C@@H](O)[C@H](O)[C@H]8O)[C@H]7O[C@H]7O[C@@H](C)[C@H](O)[C@@H](O)[C@H]7O)CC[C@]6(C)[C@H]5CC[C@]34C)N2C1` (some centres not stated) belongs 26 µM (active); to `CCOP(=S)(OCC)SCS(=O)(=O)C(C)(C)C`, 63.3 µM (active). Next, `C[C@@H](Oc1ccc(Cl)cc1Cl)C(=O)O`: “inactive”; `COC[C@H](C)N(C(=O)CCl)c1c(C)csc1C`: “inactive”; `Cc1c(Cl)c(=O)oc2cc(OP(=O)(OCCCl)OCCCl)ccc12`: 3.89 µM (active).

`SCc1ccco1`: the Potency result was “inactive”. For the compound `Nc1ccccc1C(=O)Oc1ccc2ccccc2c1`, the Potency entry was “inactive”. To `CC(C)CCCCCCCOP(=O)(Oc1ccccc1)Oc1ccccc1` belongs “inactive”; to `O=C(O)COc1nc(Cl)c(Cl)cc1Cl`, “inactive”. To `COC(=O)N(C(=O)N1COC2(C(=O)OC)Cc3cc(Cl)ccc3C2=N1)c1ccc(OC(F)(F)F)cc1` (configuration not stated) belongs “inactive”; to `CC(C)CC(C)(c1ccc(O)cc1)c1ccc(O)cc1`, “inactive”. Next, `ClC1=C(Cl)[C@]2(Cl)[C@H]3[C@H]([C@H]4C=C[C@H]3C4)[C@@]1(Cl)C2(Cl)Cl`: “inactive”; `Cc1ccc(CCl)cc1`: “inactive”; `Cc1cc(Cl)ccc1O[C@H](C)C(=O)O`: “inactive”.

`CCOC(=O)c1ccccc1S(=O)(=O)NC(=O)Nc1nc(Cl)cc(OC)n1`: the Potency entry is “inactive”. To `COc1cccc2c1C(=O)c1c(O)c3c(c(O)c1C2=O)C[C@@](O)(C(=O)CO)CC3OC1CC(N2CCOC(OC)C2)C(O)C(C)O1` (some centres not stated) belongs 12.3 µM (active); to `CC[C@H]1C[C@@H]2C[C@H]3c4[nH]c5ccc(OC)cc5c4CCN(C2)[C@@H]13`, “inactive”. With `Oc1ccc(C2(c3ccc(O)cc3)CCCCC2)cc1`, the Potency result is “inactive”.

For `O=[N+]([O-])c1cc(C(F)(F)F)c(Cl)c([N+](=O)[O-])c1Cl`, the Potency entry was “inactive”. With `COC(=O)N(C(=O)N1CO[C@@]2(C(=O)OC)Cc3cc(Cl)ccc3C2=N1)c1ccc(OC(F)(F)F)cc1`, the Potency entry is “inactive”.

For `OC(c1ccc(Cl)cc1)(c1ccc(Cl)cc1)C(Cl)(Cl)Cl`, the Potency result was “inactive”. `Oc1cccc(-c2ccccc2)c1`: the Potency entry was “inactive”. Next, `CS(=O)(=O)c1ccc(C(=O)C2C(=O)CCCC2=O)c([N+](=O)[O-])c1`: 27.2 µM (active). Consider `CC(Cc1ccc(C(C)(C)C)cc1)CN1C[C@@H](C)O[C@@H](C)C1` (some centres not stated), for which the Potency result is “inactive”. Consider `CCOC(=O)C1(c2ccccc2)CCN(CCC(C#N)(c2ccccc2)c2ccccc2)CC1`, for which the Potency entry was “inactive”.
